# Assay results: PubChem BioAssay AID1049 (The Scripps Research Institute Molecular Screening Center, 2008)
# The campaign covered roughly 200,000 compounds. About 780 (0.39%) were called active. For the sample, actives were picked, then their nearest neighbours and some compounds at random. Unmarked numbers belong to inactive results. Rule as the data show it: active = TR-FRET ratio above about 2000; inactive = the rest.
# Assay: detection-format interference in TR-FRET ratio – biochemical, artefact control for PPARgamma SRC-2 agonist project, primary screen (AID 1049)
# Conditions: TR-FRET artefact counter-screen; at 8 µM; active compounds read high
row,SMILES,TR-FRET ratio
1,C/C(=N\OCC(=O)Nc1ccc(Br)cc1)c1cccs1,1350
2,COc1ccc2c(Cl)c(C(=O)NCc3ccco3)sc2c1,1570
3,Cn1c(=O)cc(SCC(=O)N2CCCC2)c2cc(Cl)ccc21,2940 (active)
4,O=C(c1ccncc1)c1ccc([N+](=O)[O-])cc1,1700
5,COc1cc(/C=N/N=C(\N)c2nonc2N)cc(OC)c1OC,1490
6,O=C(Nc1ccc2oc(-c3ccccc3F)nc2c1)c1ccco1,1310
7,Cc1nn(CC#N)c(=O)n1N(C)c1ncc(C(F)(F)F)cc1Cl,1490
8,COC(=O)c1cc2n(n1)CCCNC2=O,1460
9,CCOC(=O)c1ccc(NC(=O)c2cc(=O)[nH]c3ccccc23)cc1,1510
10,Cc1cc(C)c2c(c1)cc(C)c1nnc(SCC(=O)Nc3cc(C)on3)n12,1970 (active)
11,Cc1ccc(-c2nc(-c3cccnc3)sc2CC(=O)Nc2ccc(C)c(Cl)c2)cc1,2240 (active)
12,CC(C)(C)NC(=O)C(=O)NN=C1CCCCCCC1,1240
13,COc1ccc(-c2nnco2)cc1OC,1520
14,CCN(CCn1cccn1)Cc1nc(-c2ccc(C(=O)OC)cc2)no1,1990 (active)
15,Cc1ccc(S(=O)(=O)N2CCOCC2)cc1NC(=O)CSc1nnc(N)s1,1520
16,COc1cc2c(cc1OC)C(C(C)C)=NC(C)(C)C2,1430
17,Cc1cccc2cc(C#N)c(N3CCCC3)nc12,1510
18,CN(C)S(=O)(=O)c1cccc(NC(=O)COC(=O)/C=C/c2cccs2)c1,1590
19,CC1(C)CC(=O)C/C(=N\NC(=O)c2cccs2)C1,1760
20,COc1ccc(NC(=O)c2sc(N3CCOCC3)nc2-c2ccccc2)c(OC)c1,1580
21,C/C(=N\N1CCN(Cc2ccc(C)cc2)CC1)c1ccco1,1400
22,CCOc1ccc(CCNC(=O)CSc2cc(=O)n(C)c3ccc(Cl)cc23)cc1OCC,1900
23,CCn1c(=O)cc(SCC(=O)NCCC2=CCCCC2)c2ccccc21,1870
24,CCOC(=O)c1c(NC(=O)CNC2CCCc3ccccc32)sc(C(N)=O)c1C (centres undefined),2030 (active)
25,NC(=O)CSc1oc(-c2cccs2)nc1S(=O)(=O)c1ccccc1,2010 (active)

row,SMILES,TR-FRET ratio
1,COc1cc2c(cc1OC)C(Nc1ccc(S(N)(=O)=O)cc1)=NC(C)(C)C2,2460 (active)
2,Cc1ccc(S(=O)(=O)Nc2nc3ccccc3s2)cc1[N+](=O)[O-],1360
3,CSc1ncccc1C(=O)OCc1ccc(Br)cc1,1680
4,CCC1CCCCN1C(=S)Nc1ccc(C(C)=O)cc1 (centres undefined),1340
5,CCCOc1ccc(C2C(C(=O)c3ccc(C)o3)=C(O)C(=O)N2CCCn2ccnc2)cc1 (centres undefined),2170 (active)
6,O=C(COC(=O)c1c2c(nc3ccccc13)CCCC2)c1ccc(Br)s1,2060 (active)
7,O=C(Nc1c2c(nc3ccccc13)CCCC2)c1ccccc1Br,1590
8,COc1cccc(NC(=O)CN(C)C(C)C(=O)Nc2ccc(C#N)cc2)c1 (centres undefined),1560
9,Cc1cccc(N2CCN(C(=O)c3cccc(S(=O)(=O)N4CCc5ccccc5C4)c3)CC2C)c1 (centres undefined),1420
10,COc1cc2c(cc1O)C(SC)=NC(C)(C)C2,1660
11,C/C(N)=C(/C#N)C(=O)COC(=O)c1cc(-c2ccccc2)nc2ccc(Br)cc12,1540
12,O=C(NCc1ccco1)c1cc2sccc2n1Cc1ccc(F)cc1,1520
13,OCC1(CCc2ccccc2)CCN(Cc2ccc3nsnc3c2)CC1,2040 (active)
14,O=S(=O)(/N=C(/Nc1ccccc1)c1ccccc1)c1cccs1,1640
15,O=C1NC(c2ccccc2)=NC1(Nc1ccccn1)C(F)(F)F (centres undefined),1690
16,O=C(Nc1cccc(O)c1)c1ccc(C(=O)c2ccccc2)o1,1480
17,CN(Cc1cccc2ncccc12)C(=O)CC1C(=O)NCCN1Cc1ccc(F)cc1 (centres undefined),1420
18,CCN1CCC2(CCN(Cc3cn[nH]c3-c3ccc(OC)c(F)c3)C2)C1 (centres undefined),1730
19,COC(=O)[C@@H]1CC[C@H](C)[C@@H](c2ccc(C)cc2)N1C(=O)c1ccc(/C=N/O[C@H](C)c2cn([C@@H]3COC[C@H]3O)nn2)cc1,1550
20,Cc1ccc(/C=N\n2c(-c3ccccc3)n[nH]c2=S)s1,1450
21,Cc1ccccc1-c1n[nH]c(=S)n1C,1570
22,CCOc1ccc(C(=O)Nc2cccc(-c3ccc4nncn4n3)c2)cc1,1400
23,CCC(c1nnnn1C1CCCC1)N(Cc1cccs1)Cc1cc2cccc(C)c2[nH]c1=O (centres undefined),1590
24,CCN(CC)S(=O)(=O)c1cccc(-c2n[nH]c(=S)n2/N=C/c2ccc(C(=O)OC)cc2)c1,1510
25,CCN=C1S/C(=C\c2cc(Br)ccc2OCC(=O)OCC)C(=O)N1CC,1500

row,SMILES,TR-FRET ratio
1,COc1ccc(C2C(C#N)=C(N)N(c3ncn[nH]3)C3=C2C(=O)CCC3)cc1 (centres undefined),1620
2,Cc1ccccc1N1CCN(CCCOc2ccc3c(C)cc(=O)oc3c2)CC1,1510
3,N#CC1(NC(=O)COc2ccc3oc4ccccc4c3c2)CCCCC1,1590
4,O=C(/C=C/c1ccc(Cl)cc1Cl)NCc1ccco1,1530
5,CCn1c(=O)cc(SCC(=O)NCc2ccc3c(c2)OCO3)c2ccccc21,2130 (active)
6,CCC(C)(C)NC(=O)/C=C/c1cc(OC)c(OC)c(S(=O)(=O)N2CCc3ccccc32)c1,1580
7,Fc1ccc(COc2cccc(-c3n[nH]c(=S)o3)c2)cc1,2890 (active)
8,O=C(COC(=O)c1c2c(nc3ccccc13)/C(=C\c1cccs1)CCC2)Nc1ccccc1Cl,1590
9,COc1cc(NC(=O)COC(=O)CSc2ccc3ccccc3c2)c(C)cc1[N+](=O)[O-],1450
10,Cc1cc([N+](=O)[O-])nn1CCCC(=O)Nc1cccnc1Cl,1580
11,CCOc1ccc(N2CC(C(=O)NCCN3C(=O)S/C(=C\c4cccnc4)C3=O)CC2=O)cc1 (centres undefined),1470
12,Cc1cccc(OCc2ccc(C(=O)Nc3ccc(F)cc3)cc2)c1,1560
13,COc1cc(/C=C/C(=O)OCC(=O)NC(=O)NCc2ccccc2)ccc1OCC#N,1430
14,COc1ccc(-n2c(O)c(C=NCC(c3ccco3)N3CCCC3)c3ccccc3c2=O)cc1OC (centres undefined),1590
15,COc1cccc(NC(=S)N(Cc2ccc(C)cc2)Cc2ccccn2)c1,1700
16,COc1ccc(OC)c(C(=O)CSc2nnc(-c3cccs3)o2)c1,1750
17,CCc1nnc(NS(=O)(=O)c2ccc(N=Cc3c(C)[nH]n(-c4ccc(C)cc4)c3=O)cc2)s1,1630
18,Cc1ccccc1N1C(=O)C(Oc2ccc(Cl)cc2)C1CNCC1CCCO1 (centres undefined),1310
19,COc1cc(SC#N)ccc1N=Cc1c(C)[nH]n(-c2ccc(C)cc2)c1=O,1980 (active)
20,C/C=C(\C)C(=O)NCCN1C2=NC[C@H](Cc3ccc(O)cc3)N2C[C@@H]1Cc1ccc(OC)cc1,1390
21,Cc1ccc(C)c(-n2cc(CN3CCN(C(=O)c4ncn[nH]4)CC3)c(-c3ccccc3)n2)c1,1390
22,COc1cc(OC)cc(C(=O)Nc2ccc(S(=O)(=O)Nc3cc(C)on3)cc2)c1,1400
23,Cc1ccc(-c2nc(C)sc2CC(=O)O)cc1,1600
24,COc1ccc(C2=NN(c3nc4ccccc4s3)C(=O)C2)cc1,1550
25,Cc1cc(Cl)ccc1OCCCC(=O)NCc1ccccn1,1540

row,SMILES,TR-FRET ratio
1,Nc1c(NCCc2ccccc2)c2ccccc2oc1=O,1500
2,COCC(=O)Nc1nnc(COc2ccccc2)s1,1270
3,Brc1ccc(C2CC(c3ccccc3)=Nc3ccccc3N2)cc1 (centres undefined),1550
4,O=C(CSc1nnc(SCc2ccc(Cl)cc2)s1)N/N=C/c1ccccc1Cl,1600
5,COc1ccc(NC(=O)CSc2nc(C)cs2)cc1,1520
6,COc1ccc(NC(=O)CN2C(=O)CSC2=O)cc1,1580
7,Cc1nc(-c2ccccc2)sc1C(=O)/C=C/c1ccccc1,1450
8,CCc1ccc(CN(C)Cc2nc(Cc3ccccc3)no2)nc1,1650
9,CCCCN(C(=O)c1ccc(OC(F)(F)F)cc1)c1c(N)n(CCC)c(=O)[nH]c1=O,1420
10,Cc1ccc(C(=O)O)cc1N1C(=O)CCCC1=O,1430
11,CN(C)C(CNC(=O)c1cccc(C#N)c1)c1ccco1 (centres undefined),1390
12,CCOC(=O)c1sc(NC(=O)CSc2nnc(-c3ccco3)o2)c(C(=O)OCC)c1C,1590
13,O=C(N1CCCCC1)N1CCN(C(=O)N2CCCCC2)CC1,1520
14,COc1ccc(/C(O)=C2\C(=O)C(=O)N(Cc3ccco3)C2c2ccc(OC)cc2OC)cc1 (centres undefined),1620
15,Cc1cc(N2C(=O)C(=O)/C(=C(/O)c3ccc(Cl)cc3)C2c2cccc(Br)c2)no1 (centres undefined),1980 (active)
16,CC(C)OCCCNC(=S)N1CCC(C(=O)c2ccc3c(c2)OCCO3)CC1,1610
17,CCOC(=O)C1CCN(C(=O)Cn2cc(C#N)c3ccccc32)CC1,1470
18,COc1cc(OC)cc(C(=O)Nc2ccc(-c3nc4ccccc4o3)c(O)c2)c1,2300 (active)
19,Cc1cc(C)c(NC(=O)CS(=O)CC(=O)Nc2cccnc2)c(C)c1 (centres undefined),1340
20,CCOC(=O)C1CCN(C(=O)CSc2cc(=O)n(C)c3ccccc23)CC1,2840 (active)
21,c1ccc(COc2nsnc2N2CCOCC2)cc1,1720
22,CC(=O)c1sc2nc(SCC(=O)N3CCCCC3)[nH]c(=O)c2c1C,1990 (active)
23,N#Cc1c(-c2ccc(Cl)cc2)c2c([nH]c1=S)CCCC2,2030 (active)
24,CC(C(=O)N1CCOCC1)N1c2cccc3cccc(c23)S1(=O)=O (centres undefined),2090 (active)
